SMN2 splice up – SMN2 splice variant enhancement; HEK293 SMN2-luciferase splicing reporter, luminescence, 30-36 h; Potency, µM (top dose mostly 46.1 µM), inactives show at the highest dose activity change, positive = activation, most hits filed as activators; 210,000 tested, 2.8% active; note: % of control where 0% means no effect; nearly all actives have a fitted effect of over 55% in size
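HEK293 cells carry an SMN2 minigene-luciferase reporter in which exon 7 inclusion puts luciferase in frame. Cells were seeded at 2000 cells/well, attached for 10-12 hours, then exposed to compounds for 30-36 hours at 37C before ONE-Glo luminescence.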
ELG1 genotox – genotoxicity induction in ELG1-luciferase HEK293T cells. HEK293T ELG1-luciferase reporter, luminescence, 16 h. Potency, µM (titrated, usually from 46 µM), without a hit: at the top dose activity change, positive = activation, most hits filed as activators. 330,000 tested, 1.3% active. AID 504466; note: % of control where 0% means no effect; nearly all actives have a fitted effect of over 60% in size
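ELG1-luciferase HEK293T cells, 2,000/well; compound pinned in; 16 hr, 37 °C, 5% CO2; ONE-Glo, 30 min RT; luminescence on CCD imager.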
FLuc counter – firefly luciferase modulation, counter-screen for miR-21 project | P08659 | purified FLuc, Km substrates, luminescence inhibition | Potency, µM (top dose mostly 57.5 µM), inactives show at the highest dose activity change, negative = inhibition, usual class: inhibitors | 360,000 tested, 6.9% active | AID 588342;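 note: plate controls were vehicle for no effect and reference inhibitor for full effect; nearly all actives have a fitted effect of over 55% in size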
Target sequence (P08659 whole entry, looked up): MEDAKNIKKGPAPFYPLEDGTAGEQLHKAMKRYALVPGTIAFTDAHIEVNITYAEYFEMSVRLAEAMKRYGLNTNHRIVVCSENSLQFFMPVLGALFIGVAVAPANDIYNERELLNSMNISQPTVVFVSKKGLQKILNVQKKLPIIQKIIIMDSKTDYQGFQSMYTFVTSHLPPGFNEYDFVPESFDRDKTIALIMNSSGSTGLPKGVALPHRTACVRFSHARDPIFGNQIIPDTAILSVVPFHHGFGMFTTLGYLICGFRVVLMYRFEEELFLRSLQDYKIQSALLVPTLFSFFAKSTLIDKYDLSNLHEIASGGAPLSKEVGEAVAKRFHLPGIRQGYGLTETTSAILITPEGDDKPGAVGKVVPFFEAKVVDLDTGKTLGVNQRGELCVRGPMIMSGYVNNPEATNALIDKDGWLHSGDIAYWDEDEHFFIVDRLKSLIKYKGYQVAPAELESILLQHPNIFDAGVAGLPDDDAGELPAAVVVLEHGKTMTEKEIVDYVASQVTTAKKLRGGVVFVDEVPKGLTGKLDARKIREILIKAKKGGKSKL
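Purified P. pyralis luciferase, 10 nM final, with Km-level 10 uM D-luciferin and 10 uM ATP in 50 mM Tris acetate pH 7.5, 10 mM Mg acetate, 0.01% Tween-20, 0.05% BSA; 6-point qHTS titration about 60 µM downward; luminescence read.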
KinaseGlo FLuc – Kinase-Glo luciferase inhibition (counter-screen); Q27757; Kinase-Glo luciferase, ATP luminescence, 8 min; Potency, µM (top dose mostly 38.3 µM), inactives show at the highest dose activity change, negative = inhibition, most hits filed as inhibitors; 200,000 tested, 0.28% active; AID 1379; note: % is set by controls: 0 for no effect and ±100 for the full control effect; nearly all actives have a fitted effect of over 60% in size
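Light output from Kinase-Glo luciferase with luciferin and 10 uM ATP in 50 mM imidazole pH 7.2, KCl, MgCl2, Tween 20, BSA; compound pin-delivered, 8-min ambient incubation, then luminescence read.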
NPC1 prom act – activates the NPC1 promoter; Huh7 NPC1 promoter luciferase reporter, 24 h; Potency, µM (highest dose often 9.22 µM), without a hit: at the top dose activation, usual class: activators; 320,000 tested, 2.4% active; AID 485313; note: % of control where 0% means no effect; nearly all actives have a fitted effect of over 60% in size
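Luminescence read-out of NPC1 promoter-driven luciferase in stably transfected Huh7 cells; compounds delivered in DMSO and left 24 h at 37C, 5% CO2, qHTS titration format.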
Rab9 promoter act – activates the Rab9 promoter; Huh7 Rab9 promoter-luciferase reporter, luminescence, 24 h; AID 485297; 320,000 tested, 2.8% active; Potency, µM (series often up to 9.22 µM), inactives show at the top dose activation, negative = inhibition, actives largely listed as activators; note: % of control where 0% means no effect; nearly all actives have a fitted effect of over 60% in size
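Huh7 reporter line, Rab9 promoter upstream of luciferase. Compound exposure 24 h at 37 °C in reduced-serum medium with 10% FBS. Read-out: luminescence.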
Numbers without * were called inactive; ? = inconclusive; . = not tested or not shown; [ ] = dose if it differs, or a comment. Most compounds without a hit are left out; they make up all but 7.5% or so of the library. Calls come from the whole dose curve; as a rule, active = well fitted curve in the direction sought with a large enough effect; inconclusive = small, poorly fitted or top-dose-only effect, or another doubt; inactive = no such curve, though single readings can be large; an effect the other way counts as inactive or inconclusive. Potency is the fitted concentration of half-maximal effect.

SMILES	SMN2 splice up	ELG1 genotox	FLuc counter	KinaseGlo FLuc	NPC1 prom act	Rab9 promoter act
O=C(Nc1cccc(NC(=O)c2cccs2)c1)c1ccc(Br)cc1	.	-7%	?	.	-9%	3%
O=C(NNC(=S)Nc1ccccc1)Nc1ccccc1	5.6µM*	13%	?	0%	15%	22%
Cc1cccc(Nc2nnc(SCC3CCCCO3)s2)c1C (configuration not stated)	?	2%	9.5µM*	-3%	?	19%
CC(=O)Oc1ccc(/C=N/NC(=S)Nc2ccccc2)cc1	11µM*	9.2µM*	?	0%	3.2µM*	4µM*
Cc1ccc2nc(CSc3nc(C)cc(C)c3C#N)[nH]c2c1	4.5µM*	?	3.4µM*	-1%	12%	?
Cc1cccc(NC(=O)CSc2c(C)cnc3c2c(=O)n(C)c(=O)n3C)c1C	.	.	3%	.	.	.
CCc1nnc(NC(=O)CSc2ccc(-c3ccc(F)cc3)nn2)s1	?	?	11µM*	-2%	2%	-3%
Cc1ccc(C(=O)NC(=S)Nc2cccc(-c3nc4ccccc4s3)c2)cc1	6%	?	12µM*	-1%	15%	9%
COc1ccccc1/C=C/c1nc2ccc(OC(C)=O)cc2c(=O)o1	.	1%	?	.	-2%	3%
COc1ccc(NC(=O)c2cc(-c3ccccc3)on2)cc1OC	.	6%	-5%	.	1%	-1%
c1ccc(CSc2nc3ccccc3[nH]2)cc1	.	?	3.4µM*	.	0.79µM*	0.79µM*
COc1cc(OC)c(NC(=O)N2CCc3cc(S(=O)(=O)N4CCC(C)CC4)ccc32)cc1Cl	-6%	.	0%	.	.	.
O=C1/C(=C/c2ccc([N+](=O)[O-])cc2)CCc2ccccc21	.	7.3µM*	0.15µM*	.	28%	?
C(=N\N1CCOCC1)/c1cn(-c2ccccc2)nc1-c1ccccc1	23%	-1%	24µM*	-3%	12%	6%
CCOc1ccc(C2=Nc3ccc(Br)cc3C(c3ccc(N4CCOCC4)cc3)=NN2)cc1	?	?	24µM*	3%	?	?
Cc1ccc(O)c(NC(=O)c2ccc3c(c2)C(=O)N(CC(C)C)C3=O)c1	.	?	2.4µM*	.	2.8µM*	?
O=C(CCCn1c(=O)c2cccn2c2ccccc21)Nc1cccc(Cl)c1	.	.	12µM*	.	.	.
Cc1cccc(C(=O)NC2CCN(CC(=O)Nc3ccc4c(c3)OCO4)CC2)c1	.	1%	4%	-1%	0%	-20%
Cc1cccc(C(=O)NC2(C(F)(F)F)N=C(c3ccccc3)N(Cc3ccccc3)C2=O)c1 (configuration not stated)	-13%	.	8%	.	.	.
CCc1ccc2c(c1)c1nc(C)sc1n2CC	-12%	5%	19µM*	2%	-6%	3%
CC1=C(/C=C/C(C)=C/C=C/C(C)=C/C=C/C=C(C)/C=C/C=C(C)/C=C/C2=C(C)C(=O)C(O)CC2(C)C)C(C)(C)CC(O)C1=O (configuration not stated)	-10%	.	.	-2%	.	.
COc1ccccc1-c1coc2cc(O)cc(O)c2c1=O	25%	16µM*	21µM*	-3%	21%	?
O=C(Nc1c(Cl)cccc1Cl)c1cc(-c2cccc(O)c2)on1	?	.	24µM*	.	.	.
CCN(CC)C(=O)Cn1c(=O)n(CCCCCC(=O)NCc2ccc3c(c2)OCO3)c(=O)c2sccc21	2%	.	-4%	.	.	.
COc1ccc(C(=O)Nc2nc3cc(OC)c(OC)cc3c(=O)[nH]2)cc1	-30%	1%	1%	-1%	-2%	-2%
SMILES	SMN2 splice up	ELG1 genotox	FLuc counter	KinaseGlo FLuc	NPC1 prom act	Rab9 promoter act
COc1ccc(Cn2c(-c3ccco3)nc3oc4cc(OC)ccc4c(=O)c3c2=O)cc1	4%	?	?	-9%	3.2µM*	4µM*
CCN(CC)CCCC(C)n1c(-c2ccccc2)nc2c(NCc3ccccc3)nc(C)nc21 (configuration not stated)	-14%	.	.	1%	.	.
Cc1cc(C)c2c(=O)cc(C(=O)NCc3ccc(S(N)(=O)=O)cc3)oc2c1	19%	.	1%	.	.	.
COc1cccc(C(=O)Nc2cccc(OC(C)=O)c2)c1	11µM*	6%	?	-27%	?	?
O=C(COc1ccc(Cl)cc1)Nc1cccc(S(=O)(=O)NCc2ccco2)c1	.	-1%	17µM*	.	-2%	1%
O=C(COC(=O)c1ccccc1-n1cnnn1)c1ccc(F)c(F)c1	.	?	?	.	14%	13%
c1ccc([C@H]2CN3C(=N2)Sc2ccccc23)cc1	.	?	0.48µM*	.	?	2%
CC1=C2C(=CO[C@H](C)[C@H]2C)C(=O)C(C(=O)O)=C1O	-2%	.	.	3%	.	.
CCOC(=O)C(C(=O)OCC)N(C#N)c1nc(OC)nc(N(C)C)n1	3.2µM*	0%	3%	-2%	-2%	-4%
CSc1ccc(/C=C/c2ccc3cccc(O)c3n2)cc1	13µM*	?	2.4µM*	-21%	3.2µM*	1.3µM*
CCN(CC)c1ccc(/C=N\NC(N)=O)cc1	2%	16%	?	-2%	-4%	4%
COC(=O)C(CCSC)NC(=O)C1CCN(c2ncnc3c2nc2n3CCCCC2)CC1 (configuration not stated)	.	.	2%	.	.	.
CC(C)=NNc1nc(-c2ccc([N+](=O)[O-])cc2)cs1	-26%	9%	?	0%	7%	12%
c1ccc(CCNc2ccccn2)nc1	1%[9.22 µM]	.	.	-8%[7.66 µM]	.	.
Cn1cc(S(=O)(=O)c2ccc(Cl)cc2)c(=O)c2cc(F)c(N3CCCC3)cc21	.	.	-8%	.	.	.
O=C(CSc1nnc(NC(=O)c2c(F)cccc2F)s1)Nc1ccc(F)cc1	.	19%	-4%	-1%	?	2.2µM*
COc1cc2c(cc1OC)[C@@H](NC(=O)COc1ccccc1)[C@H](OCc1ccccc1)C2	.	-2%	.	.	.	.
CCNC(=S)N/N=C/c1cccc(OCc2c(F)cccc2Cl)c1	-53%	-4%	17µM*	-10%	3%	-7%
c1ccc(Nc2nc(-c3cccnc3)cs2)nc1	11µM*	?	1.5µM*	-22%	1µM*	0.56µM*
Fc1ccc(CNc2ncnc3onc(-c4ccc(F)cc4)c23)cc1	.	.	3%	.	.	.
CC(C)c1ccc(NC(=O)CCS(=O)(=O)c2ccc3c(c2)CC(=O)N3C)cc1	.	.	3%	.	.	.
Cc1ccc(OCC(=O)Nc2ccc(N3CCCC3)cc2)cc1C	2%	4%	-5%	-5%	2%	8%
O=C(OCc1ccccc1)[C@@H]1COC(c2ccc(Br)cc2)=N1	.	.	.	2%[39.9 µM]	.	.
C[N+](C)(C)CCC(=O)c1cccc2ccccc12	-16%	.	.	-7%	.	.
CC(=O)N1CCN(c2ccc(Nc3ncnc4c3oc3ccccc34)cc2)CC1	-43%	-10%	24µM*	-4%	18%	13%
N#C/C(=C\c1cccc(OCC(=O)O)c1)c1nc2ccccc2[nH]1	.	2%	17µM*	.	-4%	13%

Bioassay records as filed in PubChem BioAssay.
